Test results reported in PubChem BioAssay.
The source made the active and inactive calls. Unless noted, how the calls were made is not given here.

Key:
[1] = test system: Wnt5a (protein binding on small-molecule microarray); assay: Wnt5a binders on small-molecule microarray, primary screen, biophysical, 635/667 nm fluorescence (AID 1142); settings: 635 nm fluorescence, higher = more signal;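 further: fluorescence read at 667 nm with signal to noise per printed feature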
[2] = cell viability in Huh7 cells, primary screen, cytotoxicity control for HCV replication inhibitor project, CellTiter-Glo luminescence, basal, 48 h (AID 1143); settings: Huh7 HCV replicon, higher = more signal, called active from +8 up or from −8 down;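 further: Huh7 hepatoma cells carrying a hepatitis C replication reporter with no stimulus; test concentration not given here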
[3] = P. aeruginosa biofilm formation inhibitors, primary screen, PAO1 strain, BacTiter-Glo luminescence, LB-PBS (AID 1144); settings: 12 h, higher = more signal
[4] = CREB reporter modulators without forskolin, primary screen, cell-based, PC12, CRE-LacZ reporter, unstimulated (AID 1145); settings: no forskolin, luminescence, 4.5 h, higher = more signal, called active from +8 up or from −8 down
[5] = CREB reporter modulators under forskolin, primary screen, cell-based, PC12, CRE-LacZ reporter, forskolin-stimulated (AID 1146); settings: luminescence, 4.5 h, higher = more signal, called active from +8 up or from −8 down;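 further: PC12 cells with 6xCRE LacZ reporter stimulated by forskolin 10 µM; beta-galactosidase reporter signal reflecting CREB driven transcription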
[6] = biological target: Streptavidin (Streptomyces avidinii) (UniProt P22629); assay: streptavidin binders on small-molecule microarray, primary screen, artefact control for SMM compound annotation, biophysical, 635/667 nm fluorescence (AID 1147); settings: streptavidin binding, higher = more signal;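 further: signal reflects streptavidin binding to arrayed compounds as a control protein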
Streptavidin (Streptomyces avidinii), sequence (P22629 whole entry, looked up): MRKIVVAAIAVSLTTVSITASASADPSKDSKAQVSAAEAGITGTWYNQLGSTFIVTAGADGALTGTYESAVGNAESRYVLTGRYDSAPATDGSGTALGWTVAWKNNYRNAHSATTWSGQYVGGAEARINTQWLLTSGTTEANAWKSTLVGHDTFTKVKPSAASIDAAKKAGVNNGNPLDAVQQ

[7] = small-molecule binders of probe aInhba, primary screen, biochemical, small-molecule microarray, 635/667 nm fluorescence (AID 1148); settings: higher = more signal;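 further: score merges 667nm spot fluorescence with signal-to-noise for antibody binding to printed compounds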
[8] = biological target: Torsin-1A (Homo sapiens) (UniProt O14656); assay: torsin A binders from cell lysate, primary screen, small-molecule microarray, wild-type, 635/667 nm (AID 1149); settings: COS7 hTOR1A-WT lysate, 635 nm fluorescence, higher = more signal
Torsin-1A (Homo sapiens), sequence (O14656 whole entry, looked up): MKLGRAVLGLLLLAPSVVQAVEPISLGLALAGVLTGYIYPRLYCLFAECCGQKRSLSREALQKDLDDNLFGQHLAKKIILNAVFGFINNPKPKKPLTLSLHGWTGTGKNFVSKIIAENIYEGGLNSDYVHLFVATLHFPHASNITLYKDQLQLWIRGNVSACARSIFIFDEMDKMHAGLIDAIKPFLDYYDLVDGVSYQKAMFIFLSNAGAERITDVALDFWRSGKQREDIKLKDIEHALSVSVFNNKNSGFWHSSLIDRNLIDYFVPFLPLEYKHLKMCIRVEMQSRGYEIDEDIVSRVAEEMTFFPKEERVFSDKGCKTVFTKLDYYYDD

[9] = biological target: Torsin-1A (Homo sapiens) (UniProt O14656); assay: small-molecule binders of mutant TOR1A in lysate, primary screen, cell lysate, small-molecule microarray, COS7 lysate, 635/667 nm fluorescence (AID 1150); settings: COS7 hTOR1A mutant lysate, 635 nm fluorescence, higher = more signal;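 further: score pools 667 nm emission and signal to noise measuring lysate protein binding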
[10] = test system: Sonic hedgehog protein (Shh); assay: small-molecule binders of Shh protein, primary screen, biochemical, small-molecule microarray, 635/667 nm fluorescence (AID 1151); settings: small-molecule microarray binding, 635 nm fluorescence; higher = more signal;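 further: Shh protein binding to compounds spotted on small-molecule microarray slides; score combines spot fluorescence intensity with signal-to-noise across triplicate slides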
[11] = E. coli DRC41 culture turbidity changes, primary screen, E. coli filamentation inducer project, strain DRC41, OD650, 48 h (AID 1152);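 further: E. coli MC1000 strain DRC41 lacking acrAB efflux pump and sulA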; settings: E. coli DRC41 (acrAB sulA), higher = more signal, called active from +8 up or from −8 down
[12] = small-molecule binders of probe aLefty1, primary screen, biochemical, small-molecule microarray, 635/667 nm fluorescence (AID 1153); settings: higher = more signal;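 further: score merges spot fluorescence with signal-to-noise ratio from the scanned slide images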
[13] = PSAC antagonists in infected red cells, primary screen, cell-based, P. falciparum Indochina, OD700, 1 h (AID 1154); settings: P. falciparum Indochina infected RBC osmotic lysis, higher = more signal, called active from +8 up or from −8 down
[14] = PSAC antagonists in infected red cells, primary screen, cell-based, P. falciparum Indochina, OD700, 2 h (AID 1155);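 further: lysis reports solute entry through the parasite surface anion channel PSAC; channel blockers reduce lysis of infected cells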; settings: P. falciparum Indochina infected erythrocytes, osmotic lysis OD700; higher = more signal, called active from +8 up or from −8 down
[15] = osmotic lysis modulators in infected erythrocytes, primary screen, PSAC antagonist project, cell-based, P. falciparum Indochina, OD700, 3 h (AID 1156); settings: higher = more signal, called active from +8 up or from −8 down
[16] = PSAC antagonists in infected red cells, primary screen, cell-based, P. falciparum Indochina, OD700, 18 h (AID 1157); settings: P. falciparum Indochina infected erythrocytes, osmotic lysis OD700, 18 h; higher = more signal, called active from +8 up or from −8 down
[17] = modulators of S6 phosphorylation in cells, primary screen, cell-based, A549, cytoblot, luminescence, serum-stimulated (AID 1158); settings: A549 phospho-S6 cytoblot, 5 h, higher = more signal;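 further: serum-stimulated A549 lung adenocarcinoma cells; signal is phosphorylated S6 detected by cytoblot immunostaining with HRP secondary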
[18] = biological target: NADPH oxidase 2 (Homo sapiens) (UniProt P04839); assay: NOX2-dependent H2O2 signal modulators, primary screen, NOX inhibitor project, cell-based, HEK293-NOX2, PMA-stimulated, Amplex Red fluorescence (AID 1159); settings: 45 min, higher = more signal, called active from +8 up or from −8 down; further: test concentration not given here
NADPH oxidase 2 (Homo sapiens), sequence (P04839 whole entry, looked up): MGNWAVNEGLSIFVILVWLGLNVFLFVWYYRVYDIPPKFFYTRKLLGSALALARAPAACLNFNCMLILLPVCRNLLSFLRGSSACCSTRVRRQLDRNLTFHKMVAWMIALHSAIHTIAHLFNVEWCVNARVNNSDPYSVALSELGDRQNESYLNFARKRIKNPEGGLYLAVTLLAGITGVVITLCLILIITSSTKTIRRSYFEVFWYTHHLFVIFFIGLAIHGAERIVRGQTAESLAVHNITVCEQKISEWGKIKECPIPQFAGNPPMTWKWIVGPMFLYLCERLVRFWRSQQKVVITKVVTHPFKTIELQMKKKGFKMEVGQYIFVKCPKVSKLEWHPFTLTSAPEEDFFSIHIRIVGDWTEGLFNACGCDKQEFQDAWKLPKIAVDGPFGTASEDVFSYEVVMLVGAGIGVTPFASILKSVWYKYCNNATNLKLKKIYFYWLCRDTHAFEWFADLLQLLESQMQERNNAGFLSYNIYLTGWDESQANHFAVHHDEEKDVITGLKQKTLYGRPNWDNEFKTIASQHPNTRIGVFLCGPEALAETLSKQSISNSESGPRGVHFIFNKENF

[19] = biological target: NADPH oxidase 4 (Homo sapiens) (UniProt Q9NPH5); assay: NOX4-dependent H2O2 signal modulators, primary screen, NOX inhibitor project, cell-based, HEK293-NOX4, tetracycline-induced, Amplex Red fluorescence (AID 1160); settings: 45 min, higher = more signal, called active from +8 up or from −8 down
NADPH oxidase 4 (Homo sapiens), sequence (Q9NPH5 whole entry, looked up): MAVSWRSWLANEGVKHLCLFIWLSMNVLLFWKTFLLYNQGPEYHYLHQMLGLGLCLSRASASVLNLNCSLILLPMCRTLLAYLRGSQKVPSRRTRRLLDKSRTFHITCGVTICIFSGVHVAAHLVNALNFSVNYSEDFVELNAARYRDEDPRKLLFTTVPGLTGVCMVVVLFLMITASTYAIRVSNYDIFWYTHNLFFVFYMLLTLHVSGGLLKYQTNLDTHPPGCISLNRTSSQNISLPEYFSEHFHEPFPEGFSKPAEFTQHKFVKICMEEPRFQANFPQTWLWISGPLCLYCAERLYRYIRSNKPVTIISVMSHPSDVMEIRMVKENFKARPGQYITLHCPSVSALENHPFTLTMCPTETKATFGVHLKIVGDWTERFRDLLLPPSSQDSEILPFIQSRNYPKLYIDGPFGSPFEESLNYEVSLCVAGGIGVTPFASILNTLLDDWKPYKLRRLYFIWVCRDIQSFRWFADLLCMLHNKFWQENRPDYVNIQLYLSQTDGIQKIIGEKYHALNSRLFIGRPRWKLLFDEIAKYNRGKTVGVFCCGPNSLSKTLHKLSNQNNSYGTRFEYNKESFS

[20] = biological target: NADPH oxidase 5 (Homo sapiens) (UniProt Q96PH1); assay: NOX5-dependent H2O2 signal modulators, primary screen, NOX inhibitor project, cell-based, HEK293-NOX5, Amplex Red fluorescence (AID 1161); settings: HEK293-NOX5, ionomycin, 45 min, higher = more signal
NADPH oxidase 5 (Homo sapiens), sequence (Q96PH1 whole entry, looked up): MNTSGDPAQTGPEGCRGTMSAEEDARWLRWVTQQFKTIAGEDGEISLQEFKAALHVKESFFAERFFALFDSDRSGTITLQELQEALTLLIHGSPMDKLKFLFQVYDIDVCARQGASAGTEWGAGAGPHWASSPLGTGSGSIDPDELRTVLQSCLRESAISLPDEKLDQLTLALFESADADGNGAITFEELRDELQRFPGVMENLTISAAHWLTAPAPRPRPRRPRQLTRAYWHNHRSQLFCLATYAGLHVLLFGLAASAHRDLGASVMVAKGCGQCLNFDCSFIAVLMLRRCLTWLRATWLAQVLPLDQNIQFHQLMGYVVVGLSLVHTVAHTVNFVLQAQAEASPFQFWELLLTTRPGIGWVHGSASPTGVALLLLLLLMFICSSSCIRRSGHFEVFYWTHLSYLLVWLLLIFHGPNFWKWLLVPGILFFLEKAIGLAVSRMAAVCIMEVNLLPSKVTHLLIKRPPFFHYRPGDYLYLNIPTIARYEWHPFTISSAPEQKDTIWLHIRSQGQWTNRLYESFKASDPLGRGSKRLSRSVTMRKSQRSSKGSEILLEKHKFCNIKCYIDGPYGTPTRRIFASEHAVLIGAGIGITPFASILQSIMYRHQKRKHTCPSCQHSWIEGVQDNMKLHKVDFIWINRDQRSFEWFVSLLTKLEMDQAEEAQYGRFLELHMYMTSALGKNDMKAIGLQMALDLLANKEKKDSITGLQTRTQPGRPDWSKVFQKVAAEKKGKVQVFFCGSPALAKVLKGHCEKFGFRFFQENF

Structure (SMILES) | composite z-score [1] | z-score [2] | z-score [3] | z-score [4] | z-score [5] | composite z-score [6] | composite z-score [7] | composite z-score [8] | composite z-score [9] | composite z-score [10] | z-score [11] | composite z-score [12] | z-score [13] | z-score [14] | z-score [15] | z-score [16] | z-score [17] | z-score [18] | z-score [19] | z-score [20]
COC(=O)[C@@]1(Cc2ccc(OC)cc2)[C@H]2c3cc(C(=O)N(C)C)n(Cc4cccc5ccccc45)c3C[C@H]2CN1C(=O)c1ccccc1 | 1.44 | -4.45 (inactive) | -0.0601 (inactive) | 0.0075 (inactive) | 0.458 (inactive) | 0.697 | 0.943 | 0.817 | 1.14 | 0.659 | -1.27 (inactive) | 0.468 | 2.33 (inactive) | -0.206 (inactive) | 1.19 (inactive) | -1.39 (inactive) | 2.11 | -3.14 (inactive) | -1.83 (inactive) | -4.62
C=CCOC(=O)[C@@H]1[C@H]2C(=O)O[C@H](c3ccccc3)[C@H](c3ccccc3)N2[C@H](c2ccc(OCCOC(=O)[C@@H]3C[C@@H]4C(=O)N[C@@H](CCCCN(C)C)C(=O)N4[C@@H]3c3ccc(O)cc3)cc2)[C@@]12C(=O)Nc1ccc(I)cc12 | 0.312 | -0.768 (inactive) | -0.975 (inactive) | -0.675 (inactive) | 0.595 (inactive) | 0.321 | 0.0649 | 0.724 | 1.84 | 1.74 | -0.193 (inactive) | -0.012 | -1.43 (inactive) | 0.997 (inactive) | 3.77 (inactive) | 0.374 (inactive) | -0.381 | 1.36 (inactive) | 0.636 (inactive) | 0.167
O=C1NC(=O)C2C1C=CC(C(O)C(c1ccccc1)c1ccccc1)N2Nc1ccc(Cl)cc1Cl (stereo not given) | 0.223 | -1.78 (inactive) | -0.548 (inactive) | -0.14 (inactive) | 0.253 (inactive) | 1.23 | 0.102 | -0.614 | -0.0412 | -0.566 | -1.53 (inactive) | 0.42 | 8.4 (active) | 2.11 (inactive) | 0.537 (inactive) | 2.49 (inactive) | -1.02 | -0.421 (inactive) | -5.03 (inactive) | -2.4
C=CCNC(=O)[C@H]1[C@@H]2C(=O)O[C@@H](c3ccccc3)[C@@H](c3ccccc3)N2[C@@H](c2ccccc2OCCO)[C@]12C(=O)Nc1ccc(C#CC3=CCCCC3)cc12 | 0.291 | -6.47 (inactive) | 1.64 (inactive) | 0.484 (inactive) | 1.05 (inactive) | 0.0808 | 0.0074 | 1.23 | 1.14 | 1.61 | 0.748 (inactive) | 0.0919 | 3.01 (inactive) | 2.25 (inactive) | 0.407 (inactive) | 1.71 (inactive) | 0.142 | 1.38 (inactive) | 0.676 (inactive) | 1.75
CCOC(=O)[C@H]1C/C=C/C[C@H](C(=O)OCC)C(=O)O[C@H]2[C@@H](OC)O[C@H](CO)[C@@H](OC(=O)Nc3cccc(F)c3)[C@@H]2OC1=O | 0.39 | -6.52 (inactive) | -0.509 (inactive) | 0.765 (inactive) | -0.848 (inactive) | 0.555 | 0.83 | -0.24 | 0.118 | 0.849 | 0.0021 (inactive) | 1.53 | 4.53 (inactive) | 1.81 (inactive) | -2.04 (inactive) | 1.61 (inactive) | -0.0707 | -2.12 (inactive) | -0.389 (inactive) | -1.22
COc1ccc(CCNC(=O)[C@@H]2c3ccccc3C(=O)N(C3Cc4ccccc4C3)[C@H]2c2ccc(CO)cc2)cc1 | -0.062 | -0.221 (inactive) | -0.17 (inactive) | -0.0888 (inactive) | -1.01 (inactive) | -0.217 | -0.0448 | 0.0114 | 0.067 | 0.13 | -0.483 (inactive) | -0.0544 | 6.43 (inactive) | 0.65 (inactive) | 0.474 (inactive) | 0.183 (inactive) | -0.484 | -3.31 (inactive) | -0.185 (inactive) | -3.47
C=CCOC(=O)[C@H]1[C@@H]2C(=O)O[C@@H](c3ccccc3)[C@@H](c3ccccc3)N2[C@@H](c2ccc(OCCOC(=O)[C@@H]3C[C@@H]4C(=O)N[C@@H](CCCC[N+](C)(C)C)C(=O)N4[C@@H]3c3ccc(O)cc3)cc2)[C@]12C(=O)Nc1ccccc12 | 0.444 | -2.47 (inactive) | -1.19 (inactive) | -1.07 (inactive) | -1.48 (inactive) | -0.0862 | -0.0494 | 1.67 | 1.23 | 2.06 | 0.443 (inactive) | 0.0104 | -0.906 (inactive) | -0.689 (inactive) | 4.3 (inactive) | -1.58 (inactive) | 1.28 | 2.42 (inactive) | 0.568 (inactive) | 1.41
CN1C(=O)C2C=CC(C(O)c3cc(C(F)(F)F)cc(C(F)(F)F)c3)N(N3CCCCC3)C2C1=O (stereo not given) | 0.209 | 0.401 (inactive) | -0.15 (inactive) | 0.44 (inactive) | -0.411 (inactive) | -0.0121 | 0.0047 | -0.083 | 0.502 | 0.035 | -0.78 (inactive) | 0.349 | 1.2 (inactive) | 0.968 (inactive) | 0.859 (inactive) | 0.999 (inactive) | -1.08 | 0.00363 (inactive) | -0.651 (inactive) | 1.01
